Laboratory results taken from paper PMC7862700, “An all-to-all approach to the identification of sequence-specific readers for epigenetic DNA modifications on cytosine”.

Key:
Test in all cases: DAPPL (digital affinity profiling via proximity ligation, sequencing); 10 mM Tris-HCl pH 7.5, 50 mM NaCl, 1 mM DTT, 4% glycerol, room temperature, 30 min; GST-TFs on glutathione beads, 16-mer random dsDNA library, 0.1% formaldehyde crosslink after washing; high values mean tight binding
Details in all cases: protein: recombinant; tags: N-terminal GST; dsDNA, one strand shown
[1] = molecular target: T1, ERF (Homo sapiens, UniProt P50548 1-548)
T1 sequence: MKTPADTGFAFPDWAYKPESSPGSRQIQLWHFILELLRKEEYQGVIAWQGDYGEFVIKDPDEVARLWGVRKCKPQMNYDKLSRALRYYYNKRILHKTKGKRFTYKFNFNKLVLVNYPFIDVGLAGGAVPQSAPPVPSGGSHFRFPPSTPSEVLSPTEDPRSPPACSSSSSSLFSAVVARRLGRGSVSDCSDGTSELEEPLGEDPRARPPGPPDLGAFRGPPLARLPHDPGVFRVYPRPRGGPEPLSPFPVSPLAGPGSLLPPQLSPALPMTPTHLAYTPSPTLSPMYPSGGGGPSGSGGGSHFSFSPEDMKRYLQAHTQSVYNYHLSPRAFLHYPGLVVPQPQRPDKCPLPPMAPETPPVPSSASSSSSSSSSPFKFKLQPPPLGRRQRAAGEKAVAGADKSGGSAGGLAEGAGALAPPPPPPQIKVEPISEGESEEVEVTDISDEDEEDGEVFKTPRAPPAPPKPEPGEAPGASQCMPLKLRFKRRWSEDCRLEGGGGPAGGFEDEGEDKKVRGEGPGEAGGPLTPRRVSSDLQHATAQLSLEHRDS
Procedure, shortened: (§1)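 Binding signal is defined as a hexamer's read frequency for one factor over its frequency for the tag-only sample. To obtain reads, GST-fused human transcription factors were expressed in yeast, captured on glutathione beads, barcoded with DNA and pooled with that sample. Pools met 200 nmole of a 16-mer random double-stranded DNA library in Tris/NaCl/DTT/glycerol buffer for 30 min at room temperature before washing, 0.1% formaldehyde crosslinking, proximity ligation (BsaI/T4 ligase, 1 h, 37 °C), PCR and Illumina NextSeq500 sequencing.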

[2] = molecular target: T2, ETV3L (Homo sapiens, UniProt Q6ZN32 1-361)
T2 sequence: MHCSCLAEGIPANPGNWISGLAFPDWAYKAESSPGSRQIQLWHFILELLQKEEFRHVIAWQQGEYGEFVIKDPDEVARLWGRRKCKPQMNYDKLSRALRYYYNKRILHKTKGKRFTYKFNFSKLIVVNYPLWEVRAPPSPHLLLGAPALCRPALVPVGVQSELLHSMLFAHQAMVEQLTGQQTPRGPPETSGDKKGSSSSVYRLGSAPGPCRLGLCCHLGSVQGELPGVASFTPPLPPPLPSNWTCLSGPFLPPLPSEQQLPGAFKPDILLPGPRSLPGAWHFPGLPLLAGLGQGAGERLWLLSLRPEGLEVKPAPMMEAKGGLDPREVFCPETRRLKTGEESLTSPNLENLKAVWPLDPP
Procedure, shortened: as §1

[3] = molecular target: T3, ETS2 (Homo sapiens, UniProt P15036 1-469)
T3 sequence: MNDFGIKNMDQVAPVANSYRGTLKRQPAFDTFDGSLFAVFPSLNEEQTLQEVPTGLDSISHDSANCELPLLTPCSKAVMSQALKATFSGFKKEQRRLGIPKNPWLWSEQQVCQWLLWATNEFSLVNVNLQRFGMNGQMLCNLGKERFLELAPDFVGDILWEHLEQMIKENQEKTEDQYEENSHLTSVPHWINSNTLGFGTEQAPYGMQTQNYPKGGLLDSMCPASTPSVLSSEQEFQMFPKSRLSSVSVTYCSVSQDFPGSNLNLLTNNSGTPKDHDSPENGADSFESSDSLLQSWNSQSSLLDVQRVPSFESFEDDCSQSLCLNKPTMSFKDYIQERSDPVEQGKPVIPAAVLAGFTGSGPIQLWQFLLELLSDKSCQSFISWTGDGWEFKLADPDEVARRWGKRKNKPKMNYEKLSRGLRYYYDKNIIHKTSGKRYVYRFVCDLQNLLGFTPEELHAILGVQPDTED
Procedure, shortened: as §1

[4] = molecular target: T4, SPDEF (Homo sapiens, UniProt O95238 1-335)
T4 sequence: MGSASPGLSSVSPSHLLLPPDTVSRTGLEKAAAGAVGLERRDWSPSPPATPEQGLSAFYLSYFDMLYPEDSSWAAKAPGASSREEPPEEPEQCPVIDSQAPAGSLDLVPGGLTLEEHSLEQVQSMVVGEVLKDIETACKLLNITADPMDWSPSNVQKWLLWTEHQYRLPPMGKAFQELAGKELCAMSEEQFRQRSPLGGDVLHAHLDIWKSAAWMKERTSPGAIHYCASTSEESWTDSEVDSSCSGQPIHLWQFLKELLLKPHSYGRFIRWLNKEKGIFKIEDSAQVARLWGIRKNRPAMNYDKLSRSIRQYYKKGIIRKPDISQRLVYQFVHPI
Procedure, shortened: as §1

[5] = molecular target: T5, ETV7 (Homo sapiens, UniProt Q9Y603 1-341)
T5 sequence: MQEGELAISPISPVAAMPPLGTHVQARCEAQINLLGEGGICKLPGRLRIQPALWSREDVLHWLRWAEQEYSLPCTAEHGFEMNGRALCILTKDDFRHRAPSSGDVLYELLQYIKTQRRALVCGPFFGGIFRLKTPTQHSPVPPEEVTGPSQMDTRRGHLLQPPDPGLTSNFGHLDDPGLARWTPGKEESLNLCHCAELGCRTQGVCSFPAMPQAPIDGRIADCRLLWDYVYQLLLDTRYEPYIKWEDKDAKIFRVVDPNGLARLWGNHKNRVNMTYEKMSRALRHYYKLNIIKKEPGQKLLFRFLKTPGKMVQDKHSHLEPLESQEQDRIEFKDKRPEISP
Procedure, shortened: as §1

[6] = molecular target: T6, ELF5 (Homo sapiens, UniProt Q9UKW6-2 1-255)
T6 sequence: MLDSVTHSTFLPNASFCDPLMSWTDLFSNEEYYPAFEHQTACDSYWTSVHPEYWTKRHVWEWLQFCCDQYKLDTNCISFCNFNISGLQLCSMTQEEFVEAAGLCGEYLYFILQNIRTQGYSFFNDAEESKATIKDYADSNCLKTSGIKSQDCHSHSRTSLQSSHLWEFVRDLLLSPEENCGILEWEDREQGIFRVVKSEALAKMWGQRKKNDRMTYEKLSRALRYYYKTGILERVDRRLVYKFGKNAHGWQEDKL
Procedure, shortened: as §1

[7] = molecular target: T7, ETV3 (Homo sapiens, UniProt P41162-2 1-143)
T7 sequence: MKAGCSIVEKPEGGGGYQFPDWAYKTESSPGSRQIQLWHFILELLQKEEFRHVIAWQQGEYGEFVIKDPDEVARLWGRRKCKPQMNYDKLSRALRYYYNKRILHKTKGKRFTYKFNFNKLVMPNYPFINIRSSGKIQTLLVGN
Procedure, shortened: as §1

[8] = molecular target: ETV6 (Homo sapiens, UniProt P41212 1-452)
ETV6, sequence (P41212 whole entry): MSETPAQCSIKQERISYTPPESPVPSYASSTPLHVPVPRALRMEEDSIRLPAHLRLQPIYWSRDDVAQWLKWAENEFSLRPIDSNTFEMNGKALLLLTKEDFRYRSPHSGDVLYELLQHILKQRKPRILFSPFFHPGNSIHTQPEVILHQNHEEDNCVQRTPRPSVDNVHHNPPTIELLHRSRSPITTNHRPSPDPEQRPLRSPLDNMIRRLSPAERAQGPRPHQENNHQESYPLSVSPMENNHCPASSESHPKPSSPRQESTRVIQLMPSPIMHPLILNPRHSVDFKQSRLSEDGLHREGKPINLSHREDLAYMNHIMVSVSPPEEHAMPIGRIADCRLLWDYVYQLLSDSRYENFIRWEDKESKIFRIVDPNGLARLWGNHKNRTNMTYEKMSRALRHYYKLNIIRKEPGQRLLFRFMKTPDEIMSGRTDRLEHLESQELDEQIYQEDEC
Procedure, shortened: as §1

Sequence: ACGTCC
- binding signal [1]: 1.49 fold enrichment (6-mer frequency, TF over GST control)
- binding signal [2]: 1.59 fold enrichment (6-mer frequency, TF over GST control)
- binding signal [3]: 1.64 fold enrichment (6-mer frequency, TF over GST control)
- binding signal [4]: 2.11 fold enrichment (6-mer frequency, TF over GST control)
- binding signal [5]: 1.61 fold enrichment (6-mer frequency, TF over GST control)
- binding signal [6]: 1.77 fold enrichment (6-mer frequency, TF over GST control)
- binding signal [7]: 1.61 fold enrichment (6-mer frequency, TF over GST control)
- binding signal [8]: 1.74 fold enrichment (6-mer frequency, TF over GST control)

Sequence: AATTGA
- binding signal [1]: 1.24 fold enrichment (6-mer frequency, TF over GST control)
- binding signal [2]: 1.13 fold enrichment (6-mer frequency, TF over GST control)
- binding signal [3]: 1.26 fold enrichment (6-mer frequency, TF over GST control)
- binding signal [4]: 1.15 fold enrichment (6-mer frequency, TF over GST control)
- binding signal [5]: 1.28 fold enrichment (6-mer frequency, TF over GST control)
- binding signal [6]: 1.21 fold enrichment (6-mer frequency, TF over GST control)
- binding signal [7]: 1.17 fold enrichment (6-mer frequency, TF over GST control)
- binding signal [8]: 1.19 fold enrichment (6-mer frequency, TF over GST control)

Sequence: AACCTT
- binding signal [1]: 1.39 fold enrichment (6-mer frequency, TF over GST control)
- binding signal [2]: 1.27 fold enrichment (6-mer frequency, TF over GST control)
- binding signal [3]: 1.38 fold enrichment (6-mer frequency, TF over GST control)
- binding signal [4]: 1.29 fold enrichment (6-mer frequency, TF over GST control)
- binding signal [5]: 1.29 fold enrichment (6-mer frequency, TF over GST control)
- binding signal [6]: 1.33 fold enrichment (6-mer frequency, TF over GST control)
- binding signal [7]: 1.28 fold enrichment (6-mer frequency, TF over GST control)
- binding signal [8]: 1.27 fold enrichment (6-mer frequency, TF over GST control)

Sequence: ATCTAT
- binding signal [1]: 1.12 fold enrichment (6-mer frequency, TF over GST control)
- binding signal [2]: 1.07 fold enrichment (6-mer frequency, TF over GST control)
- binding signal [3]: 1.15 fold enrichment (6-mer frequency, TF over GST control)
- binding signal [4]: 1.17 fold enrichment (6-mer frequency, TF over GST control)
- binding signal [5]: 1.18 fold enrichment (6-mer frequency, TF over GST control)
- binding signal [6]: 1.05 fold enrichment (6-mer frequency, TF over GST control)
- binding signal [7]: 1.12 fold enrichment (6-mer frequency, TF over GST control)
- binding signal [8]: 1.14 fold enrichment (6-mer frequency, TF over GST control)

Sequence: ACCGAT
- binding signal [1]: 1.05 fold enrichment (6-mer frequency, TF over GST control)
- binding signal [2]: 1.11 fold enrichment (6-mer frequency, TF over GST control)
- binding signal [3]: 1.11 fold enrichment (6-mer frequency, TF over GST control)
- binding signal [4]: 1.05 fold enrichment (6-mer frequency, TF over GST control)
- binding signal [5]: 1.08 fold enrichment (6-mer frequency, TF over GST control)
- binding signal [6]: 1.04 fold enrichment (6-mer frequency, TF over GST control)
- binding signal [7]: 1.13 fold enrichment (6-mer frequency, TF over GST control)
- binding signal [8]: 1.08 fold enrichment (6-mer frequency, TF over GST control)

Sequence: TACTTG
- binding signal [1]: 1.39 fold enrichment (6-mer frequency, TF over GST control)
- binding signal [2]: 1.45 fold enrichment (6-mer frequency, TF over GST control)
- binding signal [3]: 1.24 fold enrichment (6-mer frequency, TF over GST control)
- binding signal [4]: 1.21 fold enrichment (6-mer frequency, TF over GST control)
- binding signal [5]: 1.34 fold enrichment (6-mer frequency, TF over GST control)
- binding signal [6]: 1.35 fold enrichment (6-mer frequency, TF over GST control)
- binding signal [7]: 1.34 fold enrichment (6-mer frequency, TF over GST control)
- binding signal [8]: 1.24 fold enrichment (6-mer frequency, TF over GST control)

Sequence: TTAATT
- binding signal [1]: 1.39 fold enrichment (6-mer frequency, TF over GST control)
- binding signal [2]: 1.39 fold enrichment (6-mer frequency, TF over GST control)
- binding signal [3]: 1.5 fold enrichment (6-mer frequency, TF over GST control)
- binding signal [4]: 1.3 fold enrichment (6-mer frequency, TF over GST control)
- binding signal [5]: 1.55 fold enrichment (6-mer frequency, TF over GST control)
- binding signal [6]: 1.43 fold enrichment (6-mer frequency, TF over GST control)
- binding signal [7]: 1.44 fold enrichment (6-mer frequency, TF over GST control)
- binding signal [8]: 1.4 fold enrichment (6-mer frequency, TF over GST control)
